Most compounds without a hit are left out; they make up all but 3.5% or so of the library.
FBW7 activator = activators of human E3 ligase FBW7. AlphaScreen FBW7–phospho-cyclin E peptide binding, activator screen. normalized activity (activation), % at 26.1 µM. AID 1259310. actives 0.13% (n = 650,000); in the data active = normalized activity above about 1.9%;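 note: purified mutant Fbw7 with reduced substrate affinity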
MITF inh = human MITF inhibition, primary screen | O75030 | AlphaScreen MITF homodimerization, bead proximity signal | inhibition, % at 2.6 µM | actives 0.91% (n = 650,000) | AID 1259374; in the data active = inhibition above about 50%;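 note: 0% = vehicle wells with protein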
GPR151 activ = activates the human receptor GPR151; Q8TDV0; PathHunter beta-arrestin GPR151 cells, luminescence; actives 1% (n = 650,000); AID 1508602; activation, % at 11.2 µM; in the data active = activation above about 4.9%;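 note: 0% = median of compound wells and 100% = cells with positive control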
Target sequence (Q8TDV0 whole entry, looked up): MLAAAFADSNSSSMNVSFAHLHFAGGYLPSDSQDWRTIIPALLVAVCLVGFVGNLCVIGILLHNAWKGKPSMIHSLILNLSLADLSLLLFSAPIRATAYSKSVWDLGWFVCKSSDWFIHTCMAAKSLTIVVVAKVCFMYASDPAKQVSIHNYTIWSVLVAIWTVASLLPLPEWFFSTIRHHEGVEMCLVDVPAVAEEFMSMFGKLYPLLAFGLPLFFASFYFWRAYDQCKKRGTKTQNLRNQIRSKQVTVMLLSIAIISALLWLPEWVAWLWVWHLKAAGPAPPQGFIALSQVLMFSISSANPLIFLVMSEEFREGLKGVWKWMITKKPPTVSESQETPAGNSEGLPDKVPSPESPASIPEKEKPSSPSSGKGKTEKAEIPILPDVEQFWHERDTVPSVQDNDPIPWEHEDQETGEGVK
TEAD-YAP block = TEAD-YAP interaction inhibition; HEK-TIYL cells, TEAD-Gal4/YAP UAS-luciferase luminescence; inhibition, % at 9.12 µM; actives 1.4% (n = 640,000); in the data active = inhibition above about 32%;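 note: 0% = median of test compound wells and 100% = reference inhibitor wells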
* = called active by the depositor.

SMILES	FBW7 activator	MITF inh	GPR151 activ	TEAD-YAP block
COc1ccc(NC(=O)CN2C(=O)CC(c3ccccc3)Sc3ccccc32)c(OC)c1 (centres undefined)	0.7	2.6	-1.0	-8.8
CCC(C(=O)O)n1ncn2c(cc3occc32)c1=O (centres undefined)	0.2	-10.5	0.2	7.3
CCCCNC(=O)CSc1nnc(-c2ccccc2)o1	0.0	7.3	0.7	-5.5
CCC(Sc1nc2ccccc2c(=O)n1NC(=O)c1ccc(OC)cc1)C(=O)NCc1cccnc1 (centres undefined)	-0.1	-5.3	0.6	79.4*
O=C(Nc1cccc([N+](=O)[O-])c1)c1cc2ccccc2cc1O	0.0	-0.8	-0.5	34.3*
COc1ccc(C)cc1NS(=O)(=O)c1cccc(C(=O)O)c1	1.9*	19.0	-0.3	-2.0
CCc1ccc(NC(=O)COC(=O)c2cc(=O)c3cc(F)ccc3o2)cc1	2.8*	-4.5	0.3	-0.5
COc1ccc(C2=NN(c3nc(-c4ccccc4)c4cc(C)ccc4n3)C(c3ccc(OC)cc3)C2)cc1 (centres undefined)	0.1	-13.4	-0.8	-1.1
COc1cccc(CNC(=O)c2cc3ccc(-c4ccncc4)cc3[nH]2)c1	0.2	11.7	-1.8	-3.0
NC(CCCc1ccccc1)c1ccc2c(c1)OCCO2 (centres undefined)	0.9	21.5	0.6	54.7*
Cc1cccc(N2CCN(C(=O)c3c(-c4ccccc4)noc3C)CC2)c1C	-0.1	-6.7	0.5	53.0*
O=C(Nc1ccc(-c2cn[nH]c2)cc1)OCc1ccccc1	-0.1	0.4	-0.6	-13.9
Cc1ccc(S(=O)(=O)Nc2ccccc2C(=O)Nc2nccs2)cc1	0.1	21.2	-0.2	39.0*
COc1ccc(C(=O)c2ccc(Br)c([N+](=O)[O-])c2)cc1C	-0.1	0.7	2.8	64.7*
Cn1nc(-c2ccc(OCC(=O)N3CCCCC3)cc2)c2ccccc2c1=O	0.0	2.0	0.2	52.1*
CCc1ccccc1NC(=O)c1sc2nc3c(cc2c1N)C(=O)CCC3	0.1	8.5	-0.7	54.1*
O=C(O)c1ccc(N2C(=O)CC(N3CCN(c4ccccc4Cl)CC3)C2=O)cc1 (centres undefined)	0.1	2.5	0.4	5.8
O=C(N/N=C/c1ccc(O)cc1O)c1ccc2c(c1)OCCO2	-0.1	17.9	1.2	61.2*
CCOC(=O)C1CCCN(Cc2cc(Cl)c3cccnc3c2O)C1 (centres undefined)	-0.5	35.6	0.3	15.5
CCOC(=O)c1ccc(N(Cc2ccccc2)S(C)(=O)=O)cc1	0.1	13.2	0.7	7.5
O=C(C1CCN(C2CCN(Cc3ccc4c(c3)OCCO4)CC2)CC1)N1CCCC1	0.0	-13.5	-0.6	3.7
O=C(COC(=O)c1ccccc1C(F)(F)F)c1ccc([N+](=O)[O-])cc1	-0.2	-9.9	0.1	37.7*
CCC(=O)N1CCCC(c2nnc(-c3ccccc3F)s2)C1 (centres undefined)	0.1	6.3	-5.8	73.5*
O=C(O)c1ccc2c(c1)C1C=CCC1C(c1ccccc1F)N2 (centres undefined)	-0.2	56.0*	0.5	4.0
Cn1c(SCC(=O)Nc2ccc([N+](=O)[O-])cc2C#N)nnc1-c1ccc(Cl)cc1	-0.1	-4.5	-2.0	-2.3
SMILES	FBW7 activator	MITF inh	GPR151 activ	TEAD-YAP block
CC(=O)N1CCN(Cc2ccc3c(c2)CN(C(=O)c2ccc(Cl)cc2)CCO3)CC1	0.0	-6.6	3.8	5.5
Cc1ccccc1-n1c(SCC(=O)Nc2nccs2)nnc1-c1ccccn1	0.0	2.5	-0.1	36.6*
CN1CCN(CCCNC(=O)c2cc3c(-c4ccc(Cl)cc4)nn(C)c3s2)CC1	0.7	14.5	1.6	-4.7
N=c1sc2c(n1CC(=O)c1ccc(F)cc1)CCCC2	0.1	-5.1	-9.0	55.9*
Cc1ccc2c(c1C)NC(C(=O)O)C1CC=CC21 (centres undefined)	-1.3	64.5*	-0.7	-14.8
COc1ccc(-c2cn(N)c(N)n2)cc1	-0.2	-2.3	-0.6	2.6
O=C(Cc1ccccc1)N1CCC(N2CCCC2)CC1	-0.1	6.5	-0.5	11.7
Nc1nc(Nc2ccc3c(c2)OCO3)cc(Nc2nccc3ccccc23)n1	-0.1	10.5	-1.1	36.5*
O=S(=O)(c1ccc(-c2csc(N/N=C/c3cccs3)n2)cc1)N1CCCC1	0.6	7.1	-1.0	51.0*
COc1ccc(Nc2nc(N)nc(CN3CCN(c4ccccn4)CC3)n2)cc1	-0.2	9.2	0.0	-7.4
